# Source: PubChem
# SKN-1 inh: blocks SKN-1 activity in C. elegans | C. elegans VP596 Pgst-4::GFP/RFP ratio, acrylamide-induced, 24 h | inhibition, % at 21.8 µM | 360,000 tested, 0.49% active;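 active = interference check ratio from 0.5 to 1.5 plus GFP to RFP signal ratio inhibition reaching or exceeding a fixed threshold, cut at about 30% in these data, passing the limit was not always enough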
# MEKK2 mut-MEK5: signal of MEK5 binding to mutant human MEKK2 PB1 domain; bead flow cytometry, Alexa488-MEK5 binding to MEKK2 mutant; percent response, % at 10 µM; 290,000 tested, 0.35% active; in the data active = percent response above about 24%, passing the limit was not always enough
# MEKK2wt PB1 HTS: raises or lowers MEK5 binding to wildtype human MEKK2 PB1 domain. Q9Y2U5. bead flow cytometry, Alexa488-MEK5 binding to MEKK2 WT; actives lie on both sides. AID 1531. binding response (% of control), % at 10 µM. 290,000 tested, 1.1% active; in the data active = binding response below about 67% or above about 130%
# MEKK3 PB1 HTS: MEKK3-MEK5 PB1 interaction, increase or decrease. Q99759. bead-based flow cytometry, Alexa488-MEK5 binding to MEKK3; actives lie on both sides; 0 = blocked by unlabeled MEK5, 100 = vehicle. binding response (% of control), % at 10 µM. 290,000 tested, 1.4% active;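 active = binding response more than 3 SD above or below the average of its plate-row segment, actives on both sides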;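 note: Alexa488 bead fluorescence after subtracting the streptavidin-only scavenger bead signal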
# Target sequence (Q99759 whole entry, looked up): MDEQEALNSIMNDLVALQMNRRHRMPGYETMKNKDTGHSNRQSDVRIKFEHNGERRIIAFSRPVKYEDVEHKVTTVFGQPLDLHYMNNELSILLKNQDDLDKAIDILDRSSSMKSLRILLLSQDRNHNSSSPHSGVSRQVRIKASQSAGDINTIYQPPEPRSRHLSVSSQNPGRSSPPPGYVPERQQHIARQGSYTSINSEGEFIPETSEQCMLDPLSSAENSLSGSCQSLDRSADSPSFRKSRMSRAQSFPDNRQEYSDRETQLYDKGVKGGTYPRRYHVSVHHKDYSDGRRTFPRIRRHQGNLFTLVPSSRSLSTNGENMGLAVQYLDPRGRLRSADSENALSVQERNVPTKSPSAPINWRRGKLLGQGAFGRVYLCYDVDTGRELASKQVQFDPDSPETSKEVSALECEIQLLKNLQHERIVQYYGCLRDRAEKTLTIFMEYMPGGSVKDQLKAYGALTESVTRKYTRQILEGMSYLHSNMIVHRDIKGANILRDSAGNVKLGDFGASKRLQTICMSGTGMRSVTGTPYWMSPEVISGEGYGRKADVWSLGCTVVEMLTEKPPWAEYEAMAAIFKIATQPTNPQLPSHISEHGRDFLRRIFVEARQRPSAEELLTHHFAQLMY
# CendR NRP1 mod: alters CendR peptide binding to human NRP-1; inhibition, % at 25 µM; O14786; FAM-RPARPAR peptide binding to NRP-1, fluorescence polarization; 360,000 tested, 0.85% active; AID 602438;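 active = inhibition or corrected inhibition above about 18%, plus a signal ratio from 0.5 to 1.5, limit read from the data, passing the limit was not always enough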
# MEKK2wt confirm: raises or lowers MEK5 binding to wildtype human MEKK2, retest; shares compounds with MEKK3 PB1 HTS; bead flow cytometry, Alexa488-MEK5 binding to MEKK2 WT; actives lie on both sides; binding response (% of control), % at 10 µM; 5,900 tested, 2.4% active; AID 1892; in the data active = binding response below about 16% or above about 210%; inactive = in between
# MEKK2mut confirm: signal of MEK5 binding to mutant human MEKK2, retest; shares compounds with MEKK3 PB1 HTS; bead flow cytometry, Alexa488-MEK5 binding to MEKK2 mutant; percent response, % at 10 µM; 5,900 tested, 2% active; in the data active = percent response mostly above about 71%, no sharp cut-off; inactive = mostly below about 38%;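 note: higher means compound restores mutant binding toward wildtype level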
# MEKK3-MEK5 inh: confirmation of inhibitors of MEK5 binding to human MEKK3; shares compounds with MEKK3 PB1 HTS; bead flow cytometry, Alexa488-MEK5 binding to MEKK3; stronger effect = lower value; binding response (% of control), % at 10 µM; 5,900 tested, 1.8% active; AID 1894;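 active = binding response below 72% of control, or above a set upper limit, though filed actives all read lower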;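 note: 100% = DMSO only wells and 0% = binding blocked by excess unlabeled MEK5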
# Numbers without * were called inactive; x = no result shown; [ ] = dose if it differs, or a comment. A selection: hits, their analogues and other compounds. The true share with any hit is near 3.2%.
SMILES,SKN-1 inh,MEKK2 mut-MEK5,MEKK2wt PB1 HTS,MEKK3 PB1 HTS,CendR NRP1 mod,MEKK2wt confirm,MEKK2mut confirm,MEKK3-MEK5 inh
CC(=O)C1(O)C(C)CC2C3CC(F)C4(O)CC(O)CCC4(C)C3CCC21C (stereo not drawn),11,x,x,x,12,x,x,x
COC(=O)C[C@H]1C=C[C@H](NC(=O)Nc2ccccc2F)[C@@H](CO)O1,7,x,x,x,9,x,x,x
C/C(Cn1nnc2ccccc21)=N\OC(=O)c1ccccc1C,0,1,104,138*,-11,106,6,106
CC1=CC(C)(C(Cl)(Cl)Cl)C(C)=CC1=NO (stereo not drawn),1,x,x,x,-9,x,x,x
CCN1/C(=C/c2ccc3cc(C)ccc3[n+]2CC)Sc2ccccc21,64,-7,14*[inhibitor],68,-284,39,-26,81
COC(=O)/C=C1\C(=O)N(c2nc3ccccc3s2)C(=S)N1c1ccc(F)cc1,-35,-41,0.0*[inhibitor],1.0*[inhibitor],27*,99,0,99
Cc1cccc(C2c3[nH]c4ccccc4c3CCN2C(=O)c2cn(C)c3ccccc3c2=O)n1 (stereo not drawn),-3,-14,46*[inhibitor],87,10,97,-2,102
O=C(O)/C=C/c1ccc([N+](=O)[O-])o1,5,-55,115,130*,4,101,-5,102
C/C=C(/C)C(=O)O[C@H]1[C@@H](O)c2c(ccc3ccc(=O)oc23)OC1(C)C,4,11,101,123*,8,103,8,100
COC(=O)CC(NS(=O)(=O)c1cccs1)c1ccccc1Cl (stereo not drawn),-1,-2,100,103,-7,x,x,x
COc1ccccc1C(=O)N/C(=C\c1ccc(Br)cc1)C(=O)NCCO,7,6,126,129*,5,106,9,106
CC1=CC(C)(C)C(C(=O)O)C(C(=O)O)C1 (stereo not drawn),-2,10,136*,141*,-7,112,19,88
COc1ccc(Cl)cc1NC(=O)C[n+]1ccccc1,20,3,108,105,8,x,x,x
COc1ccc(/C(N)=N/OC(=O)Cc2cccs2)cc1OC,-6,0,102,150*,4,93,-1,98
COc1ccc(N2CCN(CCCNC(=O)c3cc4sccc4n3C)CC2)cc1,99,18,148*,108,-2,126,22,108
CC(C)NC(=O)c1cc(C2CCCCN2S(=O)(=O)c2cccc3cccnc23)on1 (stereo not drawn),14,x,x,x,7,x,x,x
COc1ccc(CNC(=O)Nc2nc(C(N)c3ccccc3)cs2)cc1 (stereo not drawn),-3,x,x,x,4,x,x,x
Cc1cccc(CNC(=O)C2CCC(=O)N(C3CCCC3)C2)c1 (stereo not drawn),-13,5,108,100,20,x,x,x
C=CCSc1nnc(NC(=O)C23CC4CC(CC(NC(C)=O)(C4)C2)C3)s1,13,-8,89,84,5,x,x,x
CN(C)CCNC(=O)c1ccc(-c2cnn(C)c2)c2ccoc12,9,x,x,x,0,x,x,x
COc1cc2c(C(=O)OCCN(C)C)c(CSc3ccccc3)n(C)c2cc1Br,11,-9,146*,99,-2,153,28,108
COc1cccc(C(=O)NC(=S)Nc2ccc(Cl)cc2C(=O)O)c1,-7,25,130,131*,4,100,3,103
COc1cccc(NC(=O)Nc2nnc(-c3ccccc3SCc3ccccc3)s2)c1,7,18,114,115,7,x,x,x
CCOC(=O)c1sc(NC(=O)CSc2nc3c(c(=O)n2-c2ccc(C)cc2)SCC3)c(C(=O)OCC)c1C,-23,8,73,71*[inhibitor],-2,95,7,101
Cc1c(C(=O)Nc2ccc(Oc3ccccc3)cc2)sc2nc3n(c(=O)c12)CCC3,-3,-10,87,77*[inhibitor],7,99,-7,100
SMILES,SKN-1 inh,MEKK2 mut-MEK5,MEKK2wt PB1 HTS,MEKK3 PB1 HTS,CendR NRP1 mod,MEKK2wt confirm,MEKK2mut confirm,MEKK3-MEK5 inh
COC(=O)[C@@]12C[C@@H](CC(=O)NCCC(C)C)C(=O)N(CCc3ccc(OC)c(OC)c3)C1=CCC(C)(C)C2,-6,x,x,x,1,x,x,x
C=CCNC(=O)c1ccncc1,3,3,104,105,8,x,x,x
COc1cc(CNCCc2ccccc2)cc(Cl)c1OCc1ccccc1,8,37,192*,101,-3,202,73*,112
CCOc1ccc(C(=O)Nc2ccc(N3CCN(C)CC3)cc2)cc1Br,25,24*,129,100,13,120,13,103
Oc1ccc(Cl)cc1-c1cc(-c2ccco2)[nH]n1,24,-16,88,78*[inhibitor],-31,97,-12,92
OC(COc1cccc2ccccc12)CN1CCN(c2ccccc2)CC1 (stereo not drawn),-13,5,111,103,6,x,x,x
c1cc(Nc2ncnc3sccc23)cc(-c2nnc3n2CCCCC3)c1,-2,-17,-1.0*[inhibitor],-1.0*[inhibitor],5,107,4,103
Cc1ccc2nc(Cl)c(C3CC(c4ccco4)=NN3C(=O)CCCC(=O)O)cc2c1 (stereo not drawn),-3,-1,93,99,-1,x,x,x
COc1cc(NC(=O)Cn2c(=O)n(CC3CCCO3)c(=O)c3ccccc32)cc(OC)c1 (stereo not drawn),-8,0,113,138*,3,116,14,109
CCOC(=O)N1CCC(N2C(=O)c3ccccc3C2Nc2ccc(C)cc2)CC1 (stereo not drawn),15,6,112,108,-13,x,x,x
CCN(CC)Cc1c(O)ccc2c(=O)c(-c3ccccc3Cl)coc12,1,25*,102,104,0,102,-1,102
CCOC1=CC2=C(C(=O)C(Cl)=CC2=O)[C@@H]2CN(S(=O)(=O)c3ccc(C)cc3)[C@@H](c3ccccc3)[C@H]12,9,x,x,x,-31,x,x,x
Cc1ccccc1NC(=O)COC(=O)C1(C)CC1(Cl)Cl (stereo not drawn),-12,-20,1.0*[inhibitor],2.0*[inhibitor],6,93,-10,89
C#CCOCCOCCOCCNc1nc(N2CCN(C(=O)C([C@@H](C)CC)n3cc(C(N)COC(=O)C(F)(F)F)nn3)CC2)nc(N2CCN(C(=O)[C@H](Cc3cc4ccccc4[nH]3)n3cc(C(N)CO)nn3)CC2)n1 (stereo partly drawn),x,11,143*,101,x,189,58,108
O=C(O)CCSCC(=O)Nc1c(C(=O)C2CC2)oc2ccccc12,0,0,102,101,-2,x,x,x
O/N=C/c1ccc2cccc(OCc3ccccc3)c2n1,24,5,103,100,-2,x,x,x
CC1CCCC(C)N1CCCNC(=O)c1ccc2nc(N3CCOCC3)sc2c1 (stereo not drawn),-10,9,124,102,-9,x,x,x
O=C1c2ccccc2-c2onc3ccc(NCCCn4ccnc4)c1c23,x,-21,28*[inhibitor],33*[inhibitor],x,42,-15,42*
